# Only some compounds are listed: those with a hit (about 7.3% of all), similar ones and a draw of the others.
# Vaccinia Venus: inhibitors of vaccinia virus (Venus reporter); Vaccinia virus Venus reporter expression, fluorescence; Potency, µM (highest dose often 36.5 µM), for the others: at the highest dose activity change, negative = inhibition, actives largely listed as inhibitors; actives 0.46% (n = 330,000); calls by dose curve; tested in A549 cells; note: potency is the fitted concentration of half-maximal effect; nearly all actives have a fitted effect of over 30% in size
# FMDV inh: foot and mouth disease virus antiviral activity; FMDV antiviral cell-based qHTS; Potency, µM (highest dose often 57.9 µM), for inactives: at the highest dose activity change, negative = inhibition, usual class: inhibitors; actives 1.2% (n = 410,000); calls by dose curve; tested in HEK293T cells; note: read-out not given here; potency is the fitted concentration of half-maximal effect; nearly all actives have a fitted effect of over 45% in size
# VACV mCherry inh: inhibitors of vaccinia virus infection (mCherry reporter signal); Vaccinia virus mCherry reporter infection, fluorescence; Potency, µM (doses to about 36.5 µM), for inactives: at the top dose activity change, negative = inhibition, actives largely listed as inhibitors; actives 0.63% (n = 310,000); AID 720579; calls by dose curve; tested in A549 cells; note: potency is the fitted concentration of half-maximal effect; nearly all actives have a fitted effect of over 35% in size
# HCMV inh: blocks human cytomegalovirus replication. HFF cells, HCMV-luciferase reporter, 72 h; hits give low values. activity change, negative = inhibition, % at 57.5 µM. actives 4.5% (n = 410,000). AID 1259415; in the data active = activity change below about -60%; inconclusive = no clear call, values can overlap the other calls; inactive = above about -39%
#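 After 16 h attachment at 37C, HFF cells received test compound and HCMV-luciferase (1 PFU/cell); reporter luminescence read 72 h later, data normalized against buffer-only and known inhibitor Salinomycin.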
# HCV inh: blocks hepatitis C virus; Huh7.5.1 HCVcc-Cre infection, luciferase reporter, 44 h; actives 3.4% (n = 340,000); Potency, µM (top dose mostly 41.8 µM), for the others: top-dose activity change, negative = inhibition, actives largely listed as inhibitors; active = well fitted inhibition curve with a large enough effect; inconclusive = small, poorly fitted or top-dose-only effect, or another doubt; inactive = no such curve, though single readings can be large or run the other way; note: potency is the fitted concentration of half-maximal effect
#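 Antiviral activity was scored by luciferase reporter output from cells infected with HCVcc-Cre (~0.5 moi) in presence of compound, 44 h infection period, cells seeded 1,000/well 4 h prior.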
# An asterisk follows results filed as active; i = inactive; ? = inconclusive; . = not tested or not shown; ! = not confirmed by another sample. % is set by controls: 0 for no effect and ±100 for the full control effect.
SMILES,Vaccinia Venus,FMDV inh,VACV mCherry inh,HCMV inh,HCV inh
NC(=S)NNc1ccnc2cc(Cl)ccc12,-20%,-15%,?,-13,-30%
CSc1ccc(/C=C2\C=C(C(O)c3ccc(SC)cc3)c3ccccc32)cc1 (stereo unspecified),?,.,-13%,.,.
COc1cccc(S(=O)(=O)Nc2ccc3c(c2)C(=O)N(C)C[C@H](OC)[C@H](C)CN[C@@H](C)CO3)c1,-9%,-7%,-4%,56,.
Cc1cnc([N+](=O)[O-])n1CCOC(=O)NC(=O)c1ccccc1Cl,-4%,6%,-10%,-66*,?
COCCNC(=S)N/N=C/c1ccccc1C(=O)O,-13%,9%,-20%,-5,16%
CN1/C(=C\C(=O)C[n+]2ccc3ccccc3c2)C(C)(C)c2ccccc21,-4%,?,-3%,-97*,?
Ic1ccc(Nc2nc(NCCN3CCOCC3)nc(N3CCCC3)n2)cc1,-20%,.,-24%,.,.
CC(C)NC(=O)C1C(c2ccc(C(F)(F)F)cc2)=Nc2ccccc2N1C(=O)c1cccc(C(F)(F)F)c1 (stereo unspecified),-10%,4%,?,18,.
CCOC1=C2[C@H](c3ccccc3)N(S(=O)(=O)c3ccc(C)cc3)[C@H](C(C)C)[C@H]2C(C#N)(C#N)C(C#N)(C#N)C1,.,.,.,-76*,.
COc1cc(SC)ccc1C(=O)N1CCn2c3c(c4cc(C)ccc42)CCCC31 (stereo unspecified),0%,-12%,-15%,5,.
O=C(Nc1ccc(C(=O)OCc2cc(=O)n3c4c(sc3n2)CCCC4)cc1)c1cccc(F)c1,-12%,2%,-17%,-4,.
CCc1ccc(-c2nc(CN3CCCC(C(=O)N4CCN(c5cc(Cl)ccc5C)CC4)C3)c(C)o2)cc1 (stereo unspecified),?,?,?,-86*,.
Cc1ccc(S(=O)(=O)CCC(=O)N2CCN(c3nc4c(C)c(Cl)ccc4s3)CC2)cc1,-16%,?,-30%,-1,.
Cc1ccc(N(C)S(=O)(=O)c2cccc(C(=O)OCC(=O)N(C)Cc3ccccc3)c2)cc1,-16%,28µM*,i,45,.
Cc1ccc(Oc2nc3ccccc3n3cccc23)cc1,-21%,-26%,.,-25,7.9µM*
COC(=O)[C@H](CC(C)C)NS(=O)(=O)N(Cc1ccccc1)[C@@H](CC(C)C)C(=O)OC,-30%,-18%,?,25,-2%
CCOc1ccc(C(=O)N/N=C(/C)C2C(=O)c3ccccc3C2=O)cc1,-7%,-29%,i,40,10%
O=C(CN1C(=O)c2cccnc2Oc2ccc(Cl)cc21)NCCCc1ccccc1,.,-29%,.,-34,11µM*
COc1ccc(CC(=O)NNC(=O)c2cnccn2)cc1,.,-5%,.,11,10%
CCOC(=O)c1c(C)[nH]c(C)c1S(=O)(=O)NCC(=O)Nc1ccc(CC)cc1,-6%,7%,-14%,-10,.
CC(C)N1CCc2c(sc(NC(=O)c3ccc(C(=O)c4ccccc4)cc3)c2C(N)=O)C1,?,-2%,?,4,?
CCOc1ccc(NC(=O)Cn2c(=O)n(Cc3ccc(C(=O)NCc4ccc(C)cc4)cc3)c(=O)c3ccccc32)cc1,?,3%,?,4,.
Cc1ccc(N(C)S(=O)(=O)c2cccc(C(=O)Nc3ccc(C)cn3)c2)cc1,-23%,40µM*,-26%,-23,?
COc1ccccc1C(=O)Nc1ccc2c(c1)CCCN2C(=O)c1cccs1,-21%,0%,i,-60*,?
O=C(Nc1ccc(F)c(F)c1)c1ccco1,.,21%,.,-78*,7%
SMILES,Vaccinia Venus,FMDV inh,VACV mCherry inh,HCMV inh,HCV inh
CCOC(=O)c1c[nH]n(-c2ccc(C)cc2)c1=O,-13%,19%,i,68,3%
COCc1cc(C)nc2sc(C(=O)Nc3ccccc3F)c(N)c12,.,33%,.,-14,10µM*
CCOC(=O)Cc1ccc(NC(=O)c2ccc(C(C)(C)C)cc2)cc1,?,18µM*,?,-88*,7.1µM*
CN(C)CCn1c2c(c(SCC(=O)N3CCc4ccccc43)nc1=O)CCCC2,-11%,7%,-21%,-18,13µM*
COc1ccc(-c2csc(N3CCN(S(=O)(=O)c4ccc5c(c4)NC(=O)CO5)CC3)n2)cc1,.,?,.,-88*,?
Cc1ccc(Cl)cc1N1CCN(C(=O)CN(C2CCCCC2)S(C)(=O)=O)CC1,-29%,14µM*,?,-24,?
O=C(Nc1ccncc1)c1cccc(S(=O)(=O)N2CCc3ccccc32)c1,-19%,?,-28%,-77*,8.9µM*
CC1CCC2(CC1)NC(=O)N(CC(=O)N(Cc1ccccc1)C(C)(C)C)C2=O (stereo unspecified),3%,-7%,-19%,-7,-11%
